Laboratory results: PubChem BioAssay (EPA / NIEHS)
Records with an inconclusive call do not appear. Active and inactive are the calls of the source. The calls were made as follows, unless noted: active = hit-call score of the fitted dose curve at least 0.9, where 1 is the maximum; inconclusive = response in the unintended direction; inactive = score below 0.9.

Legend:
[1] = CCTE_Deisenroth_5AR_NBTE_donor: CCTE's 5alpha-reductase NanoBRET Target Engagement Assay […], Deisenroth Lab (AID 2284319; active = hit-call score of the fitted dose curve at least 0.9, where 1 is the maximum; inactive = score below 0.9); conditions: actives raise or lower the signal
How it was run: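 HEK293T cells were reverse transfected with an SRD5A2-NanoLuc vector for 20 h, exposed to test chemical (8 points, 10 nM - 29.9 uM) for 3 h, then testosterone tracer for 2 h more. Donor luminescence (460 nm) was read; bidirectional fit versus DMSO.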

[2] = CCTE_Deisenroth_5AR_NBTE_acceptor: CCTE's 5alpha-reductase NanoBRET Target Engagement Assay - Autofluorescence Screen, Deisenroth Lab (AID 2284321; active = hit-call score of the fitted dose curve at least 0.9, where 1 is the maximum; inactive = score below 0.9;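 also: compound fluorescence in the acceptor channel under 460 nm excitation flags autofluorescence artifacts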); conditions: actives raise or lower the signal
How it was run: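 Acceptor fluorescence intensity was read as an artifact-detection endpoint. Test chemicals at an assumed nominal 100 uM were excited at 460 nm across three independent runs. Activity was fitted bidirectionally against DMSO.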

[3] = CEETOX_H295R_OHPREG: CeeTox H295R High-throughput Steroidogenesis Assay for OH-Pregnenolone (OHPREG) (AID 2283434; active = hit-call score of the fitted dose curve at least 0.9, where 1 is the maximum; inactive = score below 0.9); conditions: actives raise or lower the signal
How it was run: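 Hormone levels in spent medium were measured by tandem mass spectrometry following liquid-liquid extraction. Cells (H295R) had been forskolin-stimulated (10 uM, 48 h) before a 48 h chemical exposure at 0.1% DMSO, with activity fitted in both directions against DMSO.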

[4] = CEETOX_H295R_OHPROG: CeeTox H295R High-throughput Steroidogenesis Assay for OH-Progesterone (OHPROG) (AID 2283435; active = hit-call score of the fitted dose curve at least 0.9, where 1 is the maximum; inactive = score below 0.9); conditions: actives raise or lower the signal
How it was run: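 Secreted 17alpha-hydroxyprogesterone is read by tandem MS from media of forskolin-primed H295R cells dosed with chemical for 48 h. Activity is fitted in both directions against DMSO baseline; cytotoxic concentrations are re-tested diluted.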

[5] = CEETOX_H295R_PROG: CeeTox H295R High-throughput Steroidogenesis Assay for Progesterone (PROG) (AID 2283442; active = hit-call score of the fitted dose curve at least 0.9, where 1 is the maximum; inactive = score below 0.9); conditions: actives raise or lower the signal
How it was run: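 Steps: seed H295R cells and let them adhere overnight; prime 48 h with 10 uM forskolin; dose with compound in DMSO at 0.1% final for 48 h; extract medium steroids with MTBE; measure progesterone by LC-MS/MS. MTT viability was run in the same wells.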

[6] = target: human Norepinephrine Transporter (NET), SLC6A2 (gene 6530) (UniProt P23975); experiment: NVS_TR_hNET: NovaScreen (NVS) Transporter Assay for human Norepinephrine Transporter (NET) (AID 2283377);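 also: cell-free membrane protein extracted from CHO cells expressing human NET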;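 as to AC50: displacement of radioligand from human NET seen as loss of scintillation signal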
How it was run: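 Scintillation counts of filter-retained radioligand served as the readout, taken 1 h post-dosing in a cell-free CHO-derived system. Test chemicals ran first at 25 uM in duplicate; confirmed hits were retested across concentrations.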

[7] = target: human Peripheral-type Benzodiazepine Receptor (PBR), TSPO (gene 706) (UniProt P30536); experiment: NVS_MP_hPBR: NovaScreen (NVS) Membrane Protein Assay for human Peripheral-type Benzodiazepine Receptor (PBR) (AID 2283331);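 also: hits reduce radioligand binding relative to DMSO baseline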
How it was run: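 Scintillation counts of filter-bound radioligand served as read-out after 1 h chemical dosing of human colonic membrane preparations. Activity was scored as signal loss against DMSO; initial duplicates at 25 uM, confirmatory concentration series afterward.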

[8] = CCTE_Shafer_MEA_acute_per_network_burst_electrodes_number_mean: CCTE's Neural Acute Assay for Mean Number of Electrodes in a Network Burst, Shafer Lab (AID 2284021; active = hit-call score of the fitted dose curve at least 0.9, where 1 is the maximum; inactive = score below 0.9;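 also: curves fitted for decreases only so hits reduce electrodes per burst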)
How it was run: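 Primary rat cortical networks, mwMEA, 37 C. 20 min stabilization, 40 min baseline, compound 0.03-40 uM, 40 min re-record. Wells need >=10 active electrodes; percent change per well, negative fitting direction.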

[9] = CCTE_Shafer_MEA_acute_network_burst_percentage: CCTE's Neural Acute Assay for Percentage of Network Bursts, Shafer Lab (AID 2284022; active = hit-call score of the fitted dose curve at least 0.9, where 1 is the maximum; inactive = score below 0.9;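 also: curves fitted for loss so actives lower network burst percentage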)
How it was run: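 Readout is the fraction of spikes falling in network bursts, expressed as per-well percent change from a 40-min pre-exposure baseline. Primary rat cortical neurons on MEA were exposed to 0.03-40 uM compound on DIV 13 or 15 and recorded for 40 min at 37 C.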

[10] = CCTE_Shafer_MEA_acute_cross_correlation_area: CCTE's Neural Acute Assay for Area of Cross Correlation, Shafer Lab (AID 2284024; active = hit-call score of the fitted dose curve at least 0.9, where 1 is the maximum; inactive = score below 0.9;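 also: rat primary cortical neuron networks on 48-well MEA at DIV 13 or 15 with 40 min exposure; area under pooled inter-electrode spike cross-correlation near zero lag as percent change from own baseline; curves fitted for loss of cross-correlation area so actives lower synchrony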)
How it was run: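 Plates equilibrated 20 min at 37 C, then 40 min baseline was recorded, compound was added (0.03-40 uM), and a further 40 min was recorded. Wells needed ≥10 active electrodes (≥5 spikes/min) on exposure day.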

[11] = CCTE_Shafer_MEA_acute_synchrony_index: CCTE's Neural Acute Assay for Synchrony, Shafer Lab (AID 2284027; active = hit-call score of the fitted dose curve at least 0.9, where 1 is the maximum; inactive = score below 0.9;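 also: network synchrony index of spontaneous spiking in primary rat cortical neurons on MEAs; fitted for loss of signal so actives lower synchrony relative to DMSO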)
How it was run: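 Spontaneous firing of mature rat cortical networks is captured extracellularly on microelectrode arrays at 37 C, with wells needing ≥10 active electrodes. Each compound (0.03-40 uM) is judged by the change in synchrony index from baseline over 40 min.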

[12] = CCTE_Shafer_MEA_acute_LDH: CCTE's Lactate Dehydrogenase Assay for Cytotoxicity in the Neural Acute Assay, Shafer Lab (AID 2284086);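 also: active means LDH release rises above DMSO vehicle level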
How it was run: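 Released lactate dehydrogenase, read at 490 nm, indicated cytotoxicity after acute 40-min compound treatment of rat cortical neuron networks grown on 48-well MEA plates.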

[13] = target: human CYP2D6, CYP2D6 (gene 1565) (UniProt P10635); experiment: NVS_ADME_hCYP2D6: NovaScreen (NVS) CYP450-related Enzyme Activity (ADME) Assay for human CYP2D6 (AID 2283107)
How it was run: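 Insect-cell recombinant enzyme + fluorogenic substrate, cell-free; 1 h incubation; fluorescence intensity readout. Acetonitrile = neg. ctrl/baseline. Single-point 10 uM, duplicate; follow-up concentration series.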

[14] = target: Muscarinic acetylcholine receptor M2 (Homo sapiens) (UniProt P08172); experiment: NVS_GPCR_hM2: NovaScreen (NVS) G Protein-Coupled Receptor Assay for human Muscarinic, M2 Receptor (AID 2283273)
How it was run: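 CHO membrane prep, radioligand + test compound, 1 h; filtration, scintillation count. Screen 25 uM duplicate → conc. series for actives. Readout: decrease in binding vs DMSO control.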

[15] = tested on: Thyroperoxidase (TPO), gene 54314; experiment: CCTE_Simmons_AUR_rTPO: CCTE's Amplex UltraRed Assay for Thyroperoxidase (TPO) Inhibition, Simmons Lab (AID 2283662);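 also: potency for loss of signal meaning inhibition of peroxidase activity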
How it was run: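 Rat thyroid microsomes (5 ug protein) were incubated with test compound (8 concentrations, 5 nM–87.5 uM final, 0.5% DMSO), 25 uM Amplex UltraRed and 300 uM H2O2 in 200 mM phosphate buffer for 30 min at 37C in the dark; fluorescence read at 544/590 nm.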

[16] = CCTE_Simmons_CellTiterGLO_HEK293T: Viability Assessment in CCTE's Assays for Thyroperoxidase (TPO) Inhibition, Simmons Lab (AID 2283665);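 also: cells exposed to compound for 24 h before readout; actives reduce ATP signal below DMSO vehicle meaning cytotoxicity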
How it was run: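 Cytotoxicity counter-screen: human HEK293T cells in low-serum (1% FBS) medium receive test chemical, 5 nM to 87.5 uM final, for 24 h; ATP is quantified by luciferase luminescence.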

[17] = target: Luciferin 4-monooxygenase (Photinus pyralis) (UniProt P08659); experiment: CCTE_Simmons_QuantiLum_inhib_2: CCTE's Firefly Luciferase Inhibition Assay, Simmons Lab (AID 2283767)
How it was run: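 Counter-screen for nonspecific enzyme inhibition: purified firefly luciferase incubated 30 min at 37C with chemicals up to 87.5 uM final, then luminescence measured after luciferin/dATP injection; activity fitted against DMSO baseline.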

[18] = target: chimpanzee Androgen Receptor (AR), AR (gene 747460) (UniProt O97775); experiment: NVS_NR_cAR: NovaScreen (NVS) Nuclear Receptor Binding Assay for chimpanzee Androgen Receptor (AR) (AID 2283346);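 also: radioligand displacement from AR measured by scintillation counting in a cell-free assay; a loss of bound radioligand signal versus DMSO counts as binding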
How it was run: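 Cell-free competition binding with insect-cell (Sf9/Sf21) extracted chimpanzee AR; scintillation signal from lysate at 72 h. Screened in duplicate at 25 uM, then concentration-response for actives; fitting relative to DMSO.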

[19] = target: bovine Estrogen Receptor (ER), ESR1 (gene 407238) (UniProt P49884); experiment: NVS_NR_bER: NovaScreen (NVS) Nuclear Receptor Binding Assay for bovine Estrogen Receptor (ER) (AID 2283345);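 also: actives lower the bound radioligand count which means they displace the ER ligand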
How it was run: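 Displacement of a radioligand from estrogen receptor in bovine uterine membrane preparations; scintillation signal taken at 18 hours, DMSO as baseline. Single-concentration duplicates (25 uM) preceded concentration-response follow-up of actives.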

[20] = target: mouse Estrogen Receptor alpha (Era), Esr1 (gene 13982) (UniProt P19785); experiment: NVS_NR_mERa: NovaScreen (NVS) Nuclear Receptor Binding Assay for mouse Estrogen Receptor alpha (Era) (AID 2283378);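 also: hit means loss of bound radioligand signal relative to DMSO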
How it was run: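 Extracted mouse Era incubated with tritiated or iodinated radioligand plus test chemical, 18 h. Bound fraction separated on filters, counted by scintillation. DMSO = negative control/baseline; duplicate single-point at 25 uM, then concentration-response follow-up.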

Sequence of bovine Estrogen Receptor (ER), ESR1 (gene 407238) (P49884 whole entry, looked up): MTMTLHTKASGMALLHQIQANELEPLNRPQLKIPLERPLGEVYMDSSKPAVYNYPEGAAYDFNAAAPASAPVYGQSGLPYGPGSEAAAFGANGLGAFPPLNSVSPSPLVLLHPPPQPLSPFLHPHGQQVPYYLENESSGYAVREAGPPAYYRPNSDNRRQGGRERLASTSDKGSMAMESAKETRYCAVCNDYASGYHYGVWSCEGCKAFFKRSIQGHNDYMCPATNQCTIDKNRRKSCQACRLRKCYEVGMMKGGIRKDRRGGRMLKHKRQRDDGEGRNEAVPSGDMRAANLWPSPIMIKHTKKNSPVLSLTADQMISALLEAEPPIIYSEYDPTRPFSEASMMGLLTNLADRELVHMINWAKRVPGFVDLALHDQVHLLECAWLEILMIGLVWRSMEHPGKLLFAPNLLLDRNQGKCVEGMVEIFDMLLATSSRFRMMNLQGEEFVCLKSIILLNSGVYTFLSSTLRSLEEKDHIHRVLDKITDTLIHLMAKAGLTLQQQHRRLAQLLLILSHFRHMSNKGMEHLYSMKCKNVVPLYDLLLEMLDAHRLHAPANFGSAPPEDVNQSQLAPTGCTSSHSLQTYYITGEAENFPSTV
Sequence of chimpanzee Androgen Receptor (AR), AR (gene 747460) (O97775 whole entry, looked up): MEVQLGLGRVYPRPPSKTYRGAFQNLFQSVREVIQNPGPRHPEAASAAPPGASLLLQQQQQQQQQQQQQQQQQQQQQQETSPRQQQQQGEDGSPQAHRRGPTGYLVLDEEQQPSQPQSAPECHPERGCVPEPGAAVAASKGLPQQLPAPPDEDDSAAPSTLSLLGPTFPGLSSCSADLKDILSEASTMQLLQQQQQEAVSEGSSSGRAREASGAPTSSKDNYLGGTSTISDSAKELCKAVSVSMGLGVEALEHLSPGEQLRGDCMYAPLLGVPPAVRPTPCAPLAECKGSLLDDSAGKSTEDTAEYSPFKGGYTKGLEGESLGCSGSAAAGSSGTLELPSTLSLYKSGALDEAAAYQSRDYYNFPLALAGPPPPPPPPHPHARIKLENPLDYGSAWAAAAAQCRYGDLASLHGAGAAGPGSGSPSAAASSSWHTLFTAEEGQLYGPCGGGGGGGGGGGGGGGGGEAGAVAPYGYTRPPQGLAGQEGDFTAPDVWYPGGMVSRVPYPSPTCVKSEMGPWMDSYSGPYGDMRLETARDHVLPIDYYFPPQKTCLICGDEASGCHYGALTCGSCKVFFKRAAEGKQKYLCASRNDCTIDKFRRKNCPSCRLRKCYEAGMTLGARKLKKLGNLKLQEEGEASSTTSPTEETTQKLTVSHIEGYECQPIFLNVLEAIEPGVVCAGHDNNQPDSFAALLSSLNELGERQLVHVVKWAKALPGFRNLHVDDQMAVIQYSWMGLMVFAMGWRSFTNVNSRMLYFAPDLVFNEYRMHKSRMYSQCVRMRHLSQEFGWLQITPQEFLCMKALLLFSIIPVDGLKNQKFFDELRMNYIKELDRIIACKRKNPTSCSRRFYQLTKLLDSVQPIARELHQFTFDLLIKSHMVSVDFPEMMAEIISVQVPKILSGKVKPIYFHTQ
Sequence of human Norepinephrine Transporter (NET), SLC6A2 (gene 6530) (P23975 whole entry, looked up): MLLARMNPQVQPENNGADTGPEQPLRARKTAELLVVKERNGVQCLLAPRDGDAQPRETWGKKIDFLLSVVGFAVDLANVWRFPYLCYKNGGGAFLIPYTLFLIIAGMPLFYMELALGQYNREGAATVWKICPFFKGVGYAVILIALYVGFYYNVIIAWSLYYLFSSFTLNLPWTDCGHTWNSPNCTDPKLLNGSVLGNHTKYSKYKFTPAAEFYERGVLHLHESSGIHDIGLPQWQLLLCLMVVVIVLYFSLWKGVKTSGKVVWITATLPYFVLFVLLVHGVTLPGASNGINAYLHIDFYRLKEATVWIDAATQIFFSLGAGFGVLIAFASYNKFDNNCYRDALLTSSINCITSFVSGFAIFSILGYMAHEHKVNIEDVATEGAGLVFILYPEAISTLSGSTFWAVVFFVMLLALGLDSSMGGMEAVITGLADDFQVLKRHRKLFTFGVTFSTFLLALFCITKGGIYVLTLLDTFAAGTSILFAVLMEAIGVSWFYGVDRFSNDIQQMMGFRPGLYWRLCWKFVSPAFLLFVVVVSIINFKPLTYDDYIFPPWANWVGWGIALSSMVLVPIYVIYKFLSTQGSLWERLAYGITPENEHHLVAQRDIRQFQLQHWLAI
Sequence of human Peripheral-type Benzodiazepine Receptor (PBR), TSPO (gene 706) (P30536 whole entry, looked up): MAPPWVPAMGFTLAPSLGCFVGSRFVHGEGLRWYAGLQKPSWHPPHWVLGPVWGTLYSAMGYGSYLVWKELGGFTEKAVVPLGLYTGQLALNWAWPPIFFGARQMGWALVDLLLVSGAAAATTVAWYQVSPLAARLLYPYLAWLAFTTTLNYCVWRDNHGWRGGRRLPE
Sequence of mouse Estrogen Receptor alpha (Era), Esr1 (gene 13982) (P19785 whole entry, looked up): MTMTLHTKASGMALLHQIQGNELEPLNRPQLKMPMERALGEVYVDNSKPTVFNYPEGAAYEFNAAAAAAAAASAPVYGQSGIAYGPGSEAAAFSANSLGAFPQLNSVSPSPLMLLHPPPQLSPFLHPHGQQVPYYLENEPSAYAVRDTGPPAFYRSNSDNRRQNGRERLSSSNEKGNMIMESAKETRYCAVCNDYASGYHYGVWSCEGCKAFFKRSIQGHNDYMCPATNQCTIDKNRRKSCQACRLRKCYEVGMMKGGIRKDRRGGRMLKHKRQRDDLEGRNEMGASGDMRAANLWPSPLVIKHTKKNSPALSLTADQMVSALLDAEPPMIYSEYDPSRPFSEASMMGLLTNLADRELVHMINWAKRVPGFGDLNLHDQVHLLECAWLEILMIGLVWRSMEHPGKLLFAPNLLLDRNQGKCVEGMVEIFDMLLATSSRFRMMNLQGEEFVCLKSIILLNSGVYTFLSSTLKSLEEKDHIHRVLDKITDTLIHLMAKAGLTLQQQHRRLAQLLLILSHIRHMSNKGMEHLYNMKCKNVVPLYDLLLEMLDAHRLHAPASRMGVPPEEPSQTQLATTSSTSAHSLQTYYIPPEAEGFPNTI
Sequence of Muscarinic acetylcholine receptor M2 (Homo sapiens) (P08172 whole entry, looked up): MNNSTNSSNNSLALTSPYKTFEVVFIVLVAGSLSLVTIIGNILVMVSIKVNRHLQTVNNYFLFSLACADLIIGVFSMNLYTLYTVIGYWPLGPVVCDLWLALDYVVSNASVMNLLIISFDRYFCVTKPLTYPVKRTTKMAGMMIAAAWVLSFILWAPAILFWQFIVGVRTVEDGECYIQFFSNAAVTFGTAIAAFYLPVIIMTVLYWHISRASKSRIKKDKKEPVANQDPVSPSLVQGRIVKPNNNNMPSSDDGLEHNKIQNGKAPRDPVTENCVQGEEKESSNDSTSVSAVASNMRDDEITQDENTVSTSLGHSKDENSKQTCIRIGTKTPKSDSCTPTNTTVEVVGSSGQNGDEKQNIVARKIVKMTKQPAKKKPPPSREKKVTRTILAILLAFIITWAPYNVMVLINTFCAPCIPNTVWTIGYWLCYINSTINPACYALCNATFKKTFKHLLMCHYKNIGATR
Sequence of human CYP2D6, CYP2D6 (gene 1565) (P10635 whole entry, looked up): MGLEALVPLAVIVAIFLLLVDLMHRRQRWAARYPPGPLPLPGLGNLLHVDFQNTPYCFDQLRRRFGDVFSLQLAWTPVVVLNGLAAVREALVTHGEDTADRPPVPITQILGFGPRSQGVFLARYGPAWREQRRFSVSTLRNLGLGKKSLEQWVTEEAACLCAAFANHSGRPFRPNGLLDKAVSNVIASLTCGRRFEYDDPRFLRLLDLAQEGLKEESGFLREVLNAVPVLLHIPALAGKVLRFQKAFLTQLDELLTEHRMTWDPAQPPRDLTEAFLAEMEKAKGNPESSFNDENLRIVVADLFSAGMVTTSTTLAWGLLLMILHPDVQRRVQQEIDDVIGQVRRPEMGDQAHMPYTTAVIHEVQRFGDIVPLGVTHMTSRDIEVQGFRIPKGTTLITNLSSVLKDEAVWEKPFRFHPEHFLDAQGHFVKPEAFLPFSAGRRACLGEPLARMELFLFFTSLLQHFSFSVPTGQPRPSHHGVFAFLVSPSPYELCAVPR
Sequence of Luciferin 4-monooxygenase (Photinus pyralis) (P08659 whole entry, looked up): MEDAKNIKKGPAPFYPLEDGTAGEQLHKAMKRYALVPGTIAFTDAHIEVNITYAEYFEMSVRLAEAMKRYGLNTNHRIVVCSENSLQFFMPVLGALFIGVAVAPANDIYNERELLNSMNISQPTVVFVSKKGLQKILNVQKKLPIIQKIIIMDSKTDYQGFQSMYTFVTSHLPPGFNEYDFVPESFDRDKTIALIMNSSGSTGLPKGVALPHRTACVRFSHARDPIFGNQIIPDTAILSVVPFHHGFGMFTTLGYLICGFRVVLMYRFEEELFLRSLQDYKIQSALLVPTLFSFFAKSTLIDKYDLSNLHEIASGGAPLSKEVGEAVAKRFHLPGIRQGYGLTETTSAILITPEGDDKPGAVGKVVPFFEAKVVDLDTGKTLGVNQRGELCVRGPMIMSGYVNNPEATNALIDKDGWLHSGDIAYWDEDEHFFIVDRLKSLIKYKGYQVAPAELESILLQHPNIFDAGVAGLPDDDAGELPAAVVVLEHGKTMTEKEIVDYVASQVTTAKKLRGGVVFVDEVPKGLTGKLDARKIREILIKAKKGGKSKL

Question: Which results are given for `O=C(O)/C=C\C(=O)O`?
Answer: outcome [1]: inactive; outcome [2]: inactive

Question: With `CCO[Si](CCCN)(OCC)OCC` as the compound, how does the outcome [3] read?
Answer: inactive

Question: And the outcome [4]?
Answer: inactive

Question: What about the outcome [5] of the same compound?
Answer: inactive

Question: Which outcome [6] does the source give for `CCC(C)=NO` here?
Answer: inactive

Question: For `CC[N+](CC)(CC(=O)Nc1c(C)cccc1C)Cc1ccccc1` (tested in a mixture with another compound), which AC50 [7] is on record?
Answer: 4.38 µM (active)

Question: And the outcome [8]?
Answer: inactive

Question: What about the outcome [9] of the same compound?
Answer: inactive

Question: And the outcome [10]?
Answer: inactive

Question: What about the outcome [11] of the same compound?
Answer: inactive

Question: What about the outcome [12] of the same compound?
Answer: inactive

Question: Which results are given for `CCCCCCCCCCCCCCCCCC[N+](C)(C)C`?
Answer: AC50 [13]: 0.826 µM (active); AC50 [14]: 1.06 µM (active); AC50 [6]: 2.93 µM (active)

Question: With `CN(C)c1ccc(C(c2ccccc2)c2ccc(N(C)C)cc2)cc1` as the compound, how does the AC50 [7] read?
Answer: 2.78 µM (active)

Question: What about the AC50 [6] of the same compound?
Answer: 31.7 µM (active)

Question: And the AC50 [15]?
Answer: 10.6 µM (active)

Question: What about the AC50 [16] of the same compound?
Answer: 25.3 µM (active)

Question: What about the outcome [17] of the same compound?
Answer: inactive

Question: With `CC[N+](CC)(CC(=O)Nc1c(C)cccc1C)Cc1ccccc1` as the compound, how does the AC50 [13] read?
Answer: 0.132 µM (active)

Question: What about the AC50 [14] of the same compound?
Answer: 0.419 µM (active)

Question: And the outcome [18]?
Answer: inactive

Question: With `COC(=O)/C=C\C(=O)OC` as the compound, how does the outcome [18] read?
Answer: inactive

Question: With `COC(OC)C(C)c1ccccc1` (centres undefined) as the compound, how does the outcome [19] read?
Answer: inactive

Question: What about the outcome [20] of the same compound?
Answer: inactive

Question: Which AC50 [19] does the source give for `Oc1ccc(Oc2ccccc2)cc1` here?
Answer: 11 µM (active)

Question: And the AC50 [20]?
Answer: 8.86 µM (active)

Question: Which outcome [6] does the source give for `O=C1NC(=O)[C@@H]2CC=CC[C@H]12` here?
Answer: inactive

Question: What does the source list for `CN(C)Cc1cc(C(C)(C)C)c(O)c(C(C)(C)C)c1`?
Answer: outcome [8]: inactive; outcome [9]: inactive; outcome [10]: inactive; AC50 [11]: 22.8 µM (active); outcome [12]: inactive

Question: Which AC50 [18] does the source give for `Cc1ccccc1S(N)(=O)=O` here?
Answer: 1.88 µM (active)

Question: With `CCCCCC1CCCC(=O)O1` (centres undefined) as the compound, how does the outcome [18] read?
Answer: inactive

Question: For `CC1(C)S[C@@H]2[C@H](NC(=O)[C@H](N)c3ccccc3)C(=O)N2[C@H]1C(=O)O`, which outcome [8] is on record?
Answer: inactive

Question: What about the AC50 [9] of the same compound?
Answer: 3.57 µM (active)

Question: What about the outcome [10] of the same compound?
Answer: inactive

Question: And the AC50 [11]?
Answer: 0.0846 µM (active)

Question: What about the outcome [12] of the same compound?
Answer: inactive

Question: With `O=[N+]([O-])c1ccc(ON=Cc2cc(Br)c(O)c(Br)c2)c([N+](=O)[O-])c1` as the compound, how does the outcome [19] read?
Answer: inactive

Question: Which outcome [1] does the source give for `CCCCCC[C@@H](O)C/C=C\CCCCCCCC(=O)O` here?
Answer: inactive

Question: What about the outcome [2] of the same compound?
Answer: inactive
